Here are results for twelve compounds from PubChem BioAssay (NCI).

Test in all cases: NCI-60 one-dose screen, 48 h (100 = growth as untreated, 0 = no growth, -100 = all killed)
Common to all, as to conditions: 10 µM unless noted

The subject of assay [1] is NCI-H23 lung.
In assay [2] the test system is NCI-H226 lung.
For assay [3], the system named is NCI-H322M lung.
Assay [4] has as its system HOP-62 NSCLC.
Assay [5] deals with NCI-H460 lung.
The test system of assay [6] is HOP-92 NSCLC.
The subject of assay [7] is NCI-H522 lung.
Assay [8] concerns A549/ATCC NSCLC.
The subject of assay [9] is 786-0 renal.
Assay [10] has as its system COLO 205 colon.

Each structure is given as a SMILES string. Compounds without any hit were thinned out: in the full panel of roughly 83,000, 20% have a hit.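 Cell lines were cultured in 96-well plates, exposed to a single compound concentration, and assessed for percent growth 48 hours later.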 A number with no mark means an inactive call. Calls of active or inactive are those of the source. The calls were made as follows: active = growth percent below 10; inactive = the rest.

`O=C(/C=C/c1cccs1)Nc1ncc(Cc2ccc(Cl)c(Cl)c2)s1`: the growth in assay [1] is 91.4%; in assay [2] it was 86%; in assay [3], 76.5%; in assay [4], 61.5%; in [5], 48%; in assay [6], 78.1%. Also, the growth in assay [7] is 38.9%; in assay [8] it was 59.4%; in assay [9] it was 75.2%; in [10], 51.4%.

In the case of `O=C1/C(=C/c2cn(-c3ccccc3)nc2-c2ccccc2)SC(=S)N1c1ccc(Cl)cc1`, the growth is 87.5% in assay [1]; 71.2% in assay [2]; 64.8% in assay [3]; 52.7% in [4]; 47.5% in assay [5]; 43.3% in [6]. In addition, the growth in assay [7] was 83.7%; in assay [8] it was 68.8%; in assay [9] it was 85.5%; in assay [10] it was 111%.

As to `COc1ccc(S(=O)(=O)Nc2cc(Sc3cccc4cccnc34)c(O)c3ccccc23)cc1`, the growth in assay [1] is 23.7%; in assay [2], 41.2%; in assay [3] it was 29.9%; in [4], 45.8%; in [5], 4.45% (active); in assay [6], 38.9%. Further, the growth in assay [7] is -39% (active); in [8], 13.3%; in [9] it was 28.5%; in [10], -60.2% (active).

On to `CCN1C(=O)/C(=c2\sc3n(c2=O)C2C(NN=3)N(CC)C(=O)N2CC)c2ccccc21` (stereo not given), for which the growth was 34.5% in assay [1]; 103% in assay [2]; 46.5% in assay [3]; 32.1% in [4]; 4.65% (active) in assay [5]; 39.2% in assay [6]. The growth was 19.9% in assay [7], 32.8% in assay [8], 30.9% in [9] and -11.5% (active) in assay [10].

For the compound `CN1CCN(Cc2ccc(NC(=O)c3nc4ccc5[nH]ncc5c4c4c3CCCC4)cc2C(F)(F)F)CC1`, the growth in assay [1] was -21.9% (active); in assay [2], 73.4%; in [3], 19%; in [4], -75.9% (active); in assay [5], -58.6% (active); in [6], -79.9% (active). Further, the growth in assay [7] is -70.7% (active); in assay [8], -83.1% (active); in assay [9] it was -85.4% (active); in assay [10], -86.8% (active).

As to `Cc1ccc(Cl)cc1N1CCN(C(=O)[C@@H]2C[C@@H]2c2ccc(F)cc2)CC1`, the growth in [1] was 84.2%; in [2], 73.6%; in assay [3], 93%; in assay [4], 100%; in assay [5], 99.7%; in assay [6] it was 74.9%. The growth was 69.3% in assay [7], 77.7% in assay [8], 93.6% in assay [9] and 107% in assay [10].

`COc1c(O)c(O)cc2c3c(oc12)CC(c1ccc2c(c1)OCO2)CC3=O` (stereo not given): the growth in [1] was 69.4%; in assay [2] it was 80%; in [3], 73.2%; in assay [4], 71.4%; in [5], 25%; in assay [6], 71.7%. For the same compound, the growth is 54.2% in assay [7], 60.7% in assay [8], 52.1% in assay [9] and 119% in [10].

With `COC(=O)/C=C1/SC(=Nc2ccc([N+](=O)[O-])cc2)N(CCc2c[nH]c3ccccc23)C1=O`, the growth was 72.7% in assay [1]; 98.7% in assay [2]; 98.4% in assay [3]; 96.7% in assay [4]; 92.2% in [5]; 73.2% in [6]. Moreover, the growth is 53.6% in assay [7], 90.8% in assay [8], 68% in assay [9] and 84.6% in [10].

Regarding `Cc1ccc(C(=O)Nc2nc3c(s2)CN(Cc2ccccc2)CC3)cn1`, the growth in assay [1] is 80.5%; in assay [2] it was 88.8%; in assay [3], 92.9%; in assay [4], 88.5%; in [5], 101%; in assay [6], 97.5%. Besides, the growth in [7] is 65.9%; in [8] it was 75.4%; in assay [9], 85.1%; in assay [10] it was 87.4%.

With `COc1cc(NS(=O)(=O)C(C)C)cc(-c2cc(-c3ccc(N4CCNCC4)cc3)cnc2N)c1`, the growth in assay [1] is 84.1%; in [2] it was 61.1%; in [3] it was 91%; in assay [4], 103%; in assay [5], 97.1%; in assay [6], 61.8%. Also, the growth is 52.8% in [7], 76.9% in assay [8], 45.1% in assay [9] and 84.4% in assay [10].

Consider `CCCCCC#CC1OC23CCCCC2C(C#N)(C(=N)O3)C1(C#N)C#N` (stereo not given), for which the growth in assay [1] is 101%; in assay [2], 97.4%; in assay [3], 98.3%; in [4], 98.8%; in [5], 99.8%; in [6], 90.4%. In addition, the growth in [7] was 77.5%; in assay [8], 75.6%; in assay [9], 91.4%; in assay [10], 117%.

Turning to `Fc1ccccc1-c1cnn2cc(-c3ccccc3)cnc12`, the growth in [1] is 95.5%; in [2] it was 94.3%; in assay [3], 95.5%; in assay [4] it was 103%; in assay [5] it was 98.2%; in assay [6], 100%. The growth was 97.7% in assay [7], 94.2% in [8], 97.2% in assay [9] and 118% in assay [10].
